Experimental data as given in PubChem BioAssay (NCI).
This is part of a sample that, as a whole, favours compounds with a hit. Of some 83,000 tested, about 20% had one in any assay.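 Single-concentration screen, 48 h exposure, 96-well plates. Endpoint: percent growth. Below 10 = active.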 Calls of active or inactive are those of the source.

Legend:
Test in all cases: NCI-60 one-dose screen, 48 h (100 = growth as untreated, 0 = no growth, -100 = all killed)
Settings in all cases: 10 µM unless noted
SK-MEL-2 melanoma = system: SK-MEL-2 melanoma
EKVX NSCLC = system: EKVX NSCLC
SN12C renal = system: SN12C renal
UO-31 renal = system: UO-31 renal
TK-10 renal = system: TK-10 renal
ACHN renal = system: ACHN renal
CAKI-1 renal = system: CAKI-1 renal
A498 renal = system: A498 renal
CCRF-CEM leukemia = system: CCRF-CEM leukemia
MOLT-4 leukemia = system: MOLT-4 leukemia

Measured: growth

O=C(COc1cccc(/C=C2\Oc3ccc4ccccc4c3C2=O)c1)c1ccc(Cl)cc1
inactive: SK-MEL-2 melanoma 57.5% | EKVX NSCLC 92.8% | SN12C renal 91.2% | TK-10 renal 115% | ACHN renal 96.8% | CAKI-1 renal 83% | A498 renal 132% | CCRF-CEM leukemia 25.3% | MOLT-4 leukemia 74%
active: UO-31 renal -7.73%

CCC(=O)Nc1cc2c(cc1Cl)-c1ccccc1C2
inactive: SK-MEL-2 melanoma 97.5% | EKVX NSCLC 57.1% | SN12C renal 68.7% | UO-31 renal 42.5% | TK-10 renal 110% | ACHN renal 87.1% | CAKI-1 renal 83.6% | A498 renal 83.6% | CCRF-CEM leukemia 72.3% | MOLT-4 leukemia 82.1%

O=C1c2cccc(NCCN=Cc3ccccc3O)c2C(=O)c2c(NCCN=Cc3ccccc3O)cccc21
active: UO-31 renal -4.5% | CCRF-CEM leukemia 3.44%
inactive: SK-MEL-2 melanoma 46.5% | EKVX NSCLC 39.8% | SN12C renal 44.5% | TK-10 renal 22.5% | ACHN renal 15.4% | CAKI-1 renal 27.6% | A498 renal 50.7% | MOLT-4 leukemia 15%

Nc1ccc(Oc2c(F)c(F)c(Oc3ccc(N)cc3)c(F)c2F)cc1
inactive: SK-MEL-2 melanoma 17.5% | EKVX NSCLC 105% | SN12C renal 103% | UO-31 renal 63.6% | TK-10 renal 101% | ACHN renal 93.5% | CAKI-1 renal 95.6% | A498 renal 111% | CCRF-CEM leukemia 78.2% | MOLT-4 leukemia 79.3%

COC(=O)c1c(NC(=O)CSc2nnnn2-c2ccc(OC)cc2)sc(C)c1C
inactive: SK-MEL-2 melanoma 18.8% | EKVX NSCLC 74.8% | SN12C renal 81.6% | UO-31 renal 84.6% | TK-10 renal 152% | ACHN renal 87.3% | CAKI-1 renal 102% | A498 renal 110% | CCRF-CEM leukemia 83.8% | MOLT-4 leukemia 90.8%

Nc1ccc(N=Nc2ccccc2)cc1[N+](=O)[O-]
inactive: SK-MEL-2 melanoma 87.2% | EKVX NSCLC 75.2% | SN12C renal 84.6% | UO-31 renal 45.9% | TK-10 renal 82.8% | ACHN renal 89.9% | CAKI-1 renal 66% | A498 renal 109% | CCRF-CEM leukemia 97.7% | MOLT-4 leukemia 74.1%

CCOC1Oc2ccccc2C(=O)/C1=N/c1nccs1 (stereo not given)
inactive: SK-MEL-2 melanoma 73.9% | EKVX NSCLC 89.3% | SN12C renal 76.4% | UO-31 renal 89.4% | TK-10 renal 98.8% | ACHN renal 84.9% | CAKI-1 renal 77.3% | A498 renal 115% | CCRF-CEM leukemia 82.4% | MOLT-4 leukemia 79.8%

Cc1ccc(OCC(=O)Nc2ccc(Oc3ccccc3)cc2)c([N+](=O)[O-])n1
active: UO-31 renal -38.4%
inactive: SK-MEL-2 melanoma 30.9% | EKVX NSCLC 89.5% | SN12C renal 68.5% | TK-10 renal 92.2% | ACHN renal 101% | CAKI-1 renal 84.3% | A498 renal 107% | CCRF-CEM leukemia 88% | MOLT-4 leukemia 81.8%

O=[N+]([O-])c1ccc(N=Nc2c(Cl)cc(O)cc2Cl)cc1
active: SK-MEL-2 melanoma -19.1% | EKVX NSCLC 1.71% | SN12C renal 0.728% | UO-31 renal -31.5% | TK-10 renal 9.62% | ACHN renal 1.34% | CAKI-1 renal -11.9% | A498 renal -26.4% | CCRF-CEM leukemia 8.97% | MOLT-4 leukemia -19%

CCOC(=O)C1C(=O)NC(C(=O)OCC)(C(=O)OCC)C1CC (stereo not given)
inactive: SK-MEL-2 melanoma 110% | EKVX NSCLC 117% | SN12C renal 100% | UO-31 renal 89.5% | TK-10 renal 115% | ACHN renal 104% | CAKI-1 renal 99.9% | A498 renal 104% | CCRF-CEM leukemia 109% | MOLT-4 leukemia 113%

CC(=O)N1N=C(c2ccc(C(F)(F)F)cc2)CC1c1ccc2c(c1)OCO2 (stereo not given)
inactive: SK-MEL-2 melanoma 76.2% | EKVX NSCLC 81.4% | SN12C renal 83.5% | UO-31 renal 55.9% | TK-10 renal 100% | ACHN renal 95.7% | CAKI-1 renal 70.8% | A498 renal 103% | CCRF-CEM leukemia 83.3% | MOLT-4 leukemia 77.9%

O=C(NN1C(=O)c2cc(C(=O)O)c(C(=O)O)cc2C1=O)c1ccncc1
inactive: SK-MEL-2 melanoma 104% | EKVX NSCLC 108% | SN12C renal 93.9% | UO-31 renal 112% | TK-10 renal 88.4% | ACHN renal 102% | CAKI-1 renal 98.2% | A498 renal 112% | CCRF-CEM leukemia 103% | MOLT-4 leukemia 98.6%

COc1ccc(CNC(=O)c2c(C)n([O-])c3cc(F)c(F)cc3[n+]2=O)cc1
active: UO-31 renal -32.4%
inactive: SK-MEL-2 melanoma 88.1% | EKVX NSCLC 89.2% | SN12C renal 95.2% | TK-10 renal 102% | ACHN renal 98.7% | CAKI-1 renal 152% | A498 renal 95.1% | CCRF-CEM leukemia 90.8% | MOLT-4 leukemia 97%

CC1Cc2ccccc2N1C(=O)c1ccc(C(=O)c2ccccc2)cc1 (stereo not given)
inactive: SK-MEL-2 melanoma 19% | EKVX NSCLC 88.3% | SN12C renal 81.9% | UO-31 renal 49.8% | TK-10 renal 84.1% | ACHN renal 89.7% | CAKI-1 renal 77.8% | A498 renal 95.5% | CCRF-CEM leukemia 94.3% | MOLT-4 leukemia 91.5%

O=C(NC1CCS(=O)(=O)C1)c1ccc(C(=O)c2ccccc2)cc1 (stereo not given)
active: SK-MEL-2 melanoma 7.36%
inactive: EKVX NSCLC 96.3% | SN12C renal 105% | UO-31 renal 76.5% | TK-10 renal 137% | ACHN renal 98.1% | CAKI-1 renal 98.2% | A498 renal 110% | CCRF-CEM leukemia 127% | MOLT-4 leukemia 109%

CCN(CC)c1ccc(N=C2C=CC(=O)C=C2NC(C)=O)cc1
inactive: SK-MEL-2 melanoma 98.6% | EKVX NSCLC 106% | SN12C renal 97.5% | UO-31 renal 71% | TK-10 renal 95.9% | ACHN renal 83.7% | CAKI-1 renal 105% | A498 renal 82.1% | CCRF-CEM leukemia 87.6% | MOLT-4 leukemia 99.5%

Cc1ncc(C(=O)Nc2ccc(CN3CCN(C)CC3)c(C(F)(F)F)c2)cc1C#Cc1cncc2ncccc12
active: UO-31 renal 1.39% | A498 renal -4.12%
inactive: SK-MEL-2 melanoma 14.5% | EKVX NSCLC 78.3% | SN12C renal 50.6% | TK-10 renal 82.6% | ACHN renal 26.8% | CAKI-1 renal 50% | CCRF-CEM leukemia 66.7% | MOLT-4 leukemia 41.6%

Oc1ccc(/C=N/Nc2nc3ccccc3s2)c(O)c1
inactive: SK-MEL-2 melanoma 24% | EKVX NSCLC 43.2% | SN12C renal 49.9% | UO-31 renal 10.2% | TK-10 renal 22.9% | ACHN renal 23.2% | CAKI-1 renal 12.3% | A498 renal 77.9% | CCRF-CEM leukemia 27.1% | MOLT-4 leukemia 18.8%

COc1ccc(C(=O)COc2cccc(/C=C3\CSc4ccc(Cl)cc4C3=O)c2)cc1
active: CCRF-CEM leukemia -21.3% | MOLT-4 leukemia 7.34%
inactive: SK-MEL-2 melanoma 46.9% | EKVX NSCLC 77.9% | SN12C renal 90.2% | UO-31 renal 13.1% | TK-10 renal 118% | ACHN renal 90.3% | CAKI-1 renal 69.6% | A498 renal 94.4%

Cc1ccc2nc(SCC(=O)Nc3ccc(-c4nc5ccccc5s4)c(Cl)c3)[nH]c2c1
inactive: SK-MEL-2 melanoma 105% | EKVX NSCLC 119% | SN12C renal 107% | UO-31 renal 95% | TK-10 renal 109% | ACHN renal 106% | CAKI-1 renal 105% | A498 renal 105% | CCRF-CEM leukemia 103% | MOLT-4 leukemia 99.8%

O=C1Nc2ccc(Cl)cc2/C1=C/c1cccs1
inactive: SK-MEL-2 melanoma 108% | EKVX NSCLC 68.3% | SN12C renal 87.9% | UO-31 renal 44.8% | TK-10 renal 120% | ACHN renal 88.2% | CAKI-1 renal 79.5% | A498 renal 97.5% | CCRF-CEM leukemia 102% | MOLT-4 leukemia 91%

C(=C1c2ccccc2-c2ccccc21)c1ccncc1
inactive: SK-MEL-2 melanoma 42.9% | EKVX NSCLC 59.5% | SN12C renal 51.2% | UO-31 renal 49.5% | TK-10 renal 64.6% | ACHN renal 71.5% | CAKI-1 renal 29.6% | A498 renal 62% | CCRF-CEM leukemia 59.3% | MOLT-4 leukemia 39.5%

CN1CCN(CCCOc2ccc3ncnc(Nc4ccc(OCc5cccc(F)c5)c(Cl)c4)c3c2)CC1
active: SK-MEL-2 melanoma -40.1% | SN12C renal 3.1% | UO-31 renal -4.76% | TK-10 renal -18% | ACHN renal -50.7% | CAKI-1 renal -62.5% | CCRF-CEM leukemia 2.72% | MOLT-4 leukemia -12.8%
inactive: EKVX NSCLC 30.7% | A498 renal 26.1%

Cc1ccc(S(=O)(=O)NCCN2c3nc4ccccc4cc3Sc3cc4ccccc4nc32)cc1
active: UO-31 renal -32%
inactive: SK-MEL-2 melanoma 44.2% | EKVX NSCLC 70.3% | SN12C renal 66% | TK-10 renal 84.5% | ACHN renal 54.2% | CAKI-1 renal 92.5% | A498 renal 149% | CCRF-CEM leukemia 93.7% | MOLT-4 leukemia 108%

CC(C)=CCCC(C)c1ccc(C)c2c1OCN(CC1CCNCC1)C2 (stereo not given)
inactive: SK-MEL-2 melanoma 96.3% | EKVX NSCLC 93% | SN12C renal 76.7% | UO-31 renal 60.5% | TK-10 renal 86% | ACHN renal 92.9% | CAKI-1 renal 80.2% | A498 renal 75.6% | CCRF-CEM leukemia 26.7% | MOLT-4 leukemia 34.1%

COc1ccc(/C=C2/SC(=Nc3c(C)nn(-c4ccccc4)c3N)NC2=O)cc1
inactive: SK-MEL-2 melanoma 39.1% | EKVX NSCLC 69.3% | SN12C renal 67.9% | UO-31 renal 32.8% | TK-10 renal 71.6% | ACHN renal 46.8% | CAKI-1 renal 23% | CCRF-CEM leukemia 33.2% | MOLT-4 leukemia 51.6%
active: A498 renal -54.5%

C(=C1c2ccccc2-c2ccccc21)c1ccccn1
inactive: SK-MEL-2 melanoma 54.2% | EKVX NSCLC 70.6% | SN12C renal 80.3% | UO-31 renal 79.6% | TK-10 renal 91.7% | ACHN renal 96.5% | CAKI-1 renal 52% | A498 renal 97.8% | CCRF-CEM leukemia 85.5% | MOLT-4 leukemia 67.3%
